Laboratory results reported in PubChem BioAssay (NCATS).
“And” between values parts separate entries of the source, which are not always exact repeats. Equal entries are not always repeated. Results filed as inconclusive are left out. The source made the active and inactive calls. Unless noted, calls follow the shape of the dose curve; as a rule, active = well fitted curve in the direction sought with a large enough effect; inconclusive = small, poorly fitted or top-dose-only effect, or another doubt; inactive = no such curve, though single readings can be large; an effect the other way counts as inactive or inconclusive.

Legend:
[1] = Cell Viability - MRC5 (AID 434; calls by dose curve;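 also: potency is read from the fitted curve at half-maximal effect; cells exposed to compound for 40 hours at 37 °C; potency reflects cytotoxicity seen as loss of intracellular ATP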); conditions: MRC5 lung fibroblast viability, qHTS
Outline: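 qHTS cytotoxicity in human lung fibroblast MRC5 cells; 40 hr treatment, 37 °C; cellular ATP by luciferase luminescence; DMSO = 0%, 100 uM tamoxifen = 100% inhibition; Hill-fit AC50.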

[2] = Cellular Toxicity (caspase-3) HepG2 (AID 654); conditions: HepG2 caspase-3 activation, luminescence; series mostly up to 92.2 µM;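 also: cells exposed to compound for 16 hours before reading; 0% = DMSO alone and 100% = caspase signal from 100 µM tamoxifen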
Outline: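 HepG2 cells (1500/well) in complete medium were treated with compounds for 16 hr at 37 °C. Caspase-3/7 activity was then read as luminescence from peptide-aminoluciferin cleavage. AC50 came from Hill fits, normalized to DMSO and 100 uM tamoxifen.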

[3] = Cellular Toxicity (caspase-3) HUV-EC-C (AID 656); conditions: HUV-EC-C cells, caspase-3 activation (apoptosis); series mostly up to 92.2 µM
Outline: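 HUV-EC-C endothelial cells, 1000/well, were pre-incubated 5 hr at 37°C, then exposed to compounds for 16 hr at 37°C. Caspase-Glo 3/7 luminescence was read after 20 min at room temperature. AC50 came from Hill fits, normalized to DMSO and 100 uM tamoxifen.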

[4] = Cellular Toxicity (caspase-3) SHSY5Y (AID 657); conditions: SH-SY5Y caspase-3 activation; series mostly up to 91.7 µM
Outline: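 SH-SY5Y human neuroblastoma cells (1500/well) were treated with compounds for 16 h at 37 °C, then Caspase-Glo 3/7 luminescence was read after 1 h at room temperature. Data normalized to DMSO and 10 uM staurosporine; AC50 from Hill fits.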

[5] = Cellular Toxicity (caspase-3) BJ (AID 658); conditions: BJ fibroblasts, luminescence; Potency: caspase-3 activation; series mostly up to 91.7 µM
Outline: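 Readout: Caspase-Glo 3/7 luminescence increase in BJ cells after 16 hr treatment at 37 °C. Staurosporine and tamoxifen served as positive controls; AC50 values came from Hill modelling of data normalized to DMSO and 10 uM staurosporine.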

[6] = Cellular Toxicity (caspase-3) MRC-5 (AID 659); conditions: MRC-5 cells, luminescence, normalized: DMSO 0%, 10 µM staurosporine 100%; series mostly up to 91.7 µM
Outline: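 Concentration-dependent caspase 3/7 activation is measured in human normal lung fibroblasts (MRC-5) following 16-hour treatment. AC50 values come from standard Hill-equation modeling of luminescence normalized to DMSO and 10 uM staurosporine.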

[7] = Cellular Toxicity (caspase-3) Mesangial (AID 660); conditions: mesangial cells, normalized: DMSO 0%, 100 µM tamoxifen 100%; series mostly up to 91.7 µM;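 also: cells exposed to compound for 16 h before the caspase read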
Outline: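 Human renal glomerular mesangial cells (1000/well) were treated with compounds for 16 h at 37 °C in complete medium, then caspase 3/7 activity was read by Caspase-Glo luminescence. Data were normalized to DMSO and 100 uM tamoxifen; AC50 from Hill fits.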

[8] = Cellular Toxicity (caspase-3) SK-N-SH (AID 661); conditions: SK-N-SH caspase-3 activation, qHTS, DMSO as zero, staurosporine as full; series mostly up to 91.7 µM
Outline: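 SK-N-SH human neuroblastoma cells (1500/well) were treated with compounds for 16 hr at 37 °C in complete medium; caspase 3/7 activity was read by Caspase-Glo luminescence. AC50 came from Hill fits of data normalized to DMSO and 10 uM staurosporine.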

[9] = Cellular Toxicity (caspase-3) H-4-II-E (AID 663); conditions: H-4-II-E rat hepatoma; Potency: caspase-3 activation; series mostly up to 92.2 µM;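 also: cells exposed to compound for 16 hr before readout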
Outline: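 Apoptosis induction is scored as increased luminescence from caspase 3/7 substrate cleavage in rat hepatoma H-4-II-E cells exposed to compound for 16 hr. Activity is scaled between DMSO and 100 uM tamoxifen.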

[10] = Cellular Toxicity (caspase-3) Hek293 (AID 664); conditions: HEK293 caspase-3 activation, DMSO = 0%, 100 µM tamoxifen = 100%; at 92.2 µM (top of the series);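 also: cells exposed to compound for 16 h at 37 °C before readout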
Outline: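 HEK293 cells were exposed to compounds in complete medium for 16 hr at 37 °C, then caspase-3/7 activity was read by Caspase-Glo 3/7 luminescence after 20 min at room temperature. Data normalized to DMSO and 100 uM tamoxifen; AC50 from Hill fits.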

[11] = Cellular Toxicity (caspase-3) N2a (AID 665); conditions: N2a cells, luminescence, normalized: DMSO 0%, 10 µM staurosporine 100%; series mostly up to 92.2 µM;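 also: compound exposure lasted 16 h at 37 °C before readout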
Outline: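 Mouse N2a neuroblastoma cells (1500/well) were treated with compounds for 16 h at 37 °C, then caspase-3/7 activity was read by Caspase-Glo luminescence after 1 h at room temperature. Data were normalized to DMSO and 10 uM staurosporine; AC50 from Hill fits.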

[12] = Cellular Toxicity (caspase-3) Renal Proximal Tubule (AID 667); conditions: renal proximal tubule cells, primary cells freshly taken from rat; Potency: caspase-3 activation; series mostly up to 91.7 µM;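 also: cells exposed to compound for 16 hours at 37 °C before detection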
Outline: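 Primary rat proximal tubule cells, 1000/well, 5 h plating at 37 °C, then compound 16 h at 37 °C. Caspase-Glo 3/7 reagent, 1 h RT, luminescence. Normalized to DMSO (basal) and 10 uM staurosporine (100%); Hill-fit AC50.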

[13] = MultiTox-Fluor Cytotoxicity Assay - LYMP1-001 - Dead Cells (AID 946); conditions: LYMP1-001 lymphoblastoid cells, dead-cell protease fluorescence; series mostly up to 92.2 µM;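 also: 0% = DMSO and 100% = tetraoctylammonium bromide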
Outline: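 LYMP1-001 lymphoblastoid cells (2500/well) treated 16 h at 37 C. Dead-cell protease cleavage of bis-AAF-R110 read at Ex/Em 485/520. Normalized to DMSO and 15 uM tetraoctylammonium bromide; AC50 from Hill fits.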

[14] = MultiTox-Fluor Cytotoxicity Assay - LYMP1-003 - Dead Cells (AID 961); conditions: LYMP1-003 lymphoblastoid cells, dead-cell protease fluorescence; series mostly up to 92.2 µM;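 also: 0% = DMSO and 100% = tetraoctylammonium bromide; nearly all actives have a fitted effect of over 70% in size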
Outline: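 LYMP1-003 human lymphoblastoid cells (2500/well) exposed to compound 16 h at 37 C in complete medium; dead-cell protease read with bis-AAF-R110 fluorescence (Ex/Em 485/520) after 60 min at room temperature. Normalized to DMSO and 15 uM tetraoctylammonium bromide; AC50 from Hill fit.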

[15] = MultiTox-Fluor Cytotoxicity Assay - LYMP1-003 - Live Cells (AID 962); conditions: LYMP1-003 lymphoblastoid cells, MultiTox-Fluor live-cell protease fluorescence; series mostly up to 92.2 µM;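 also: 0% = DMSO only and full loss = 92 µM tetraoctylammonium bromide; cytotoxic hits lower the live-cell protease signal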
Outline: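 LYMP1-003 human lymphoblastoid cells (2500/well) in complete medium were preincubated 5 hr at 37 C, then exposed to compounds for 16 hr at 37 C. Live-cell protease cleavage of GF-AFC read by fluorescence (Ex/Em 405/510); AC50 from Hill fits.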

[16] = Cell Viability - LYMP1-003 - Assay at 24 hr (AID 963); conditions: LYMP1-003 lymphoblastoid cell viability; series mostly up to 92.2 µM;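 also: plate controls were DMSO only for no effect and tetraoctylammonium bromide positive control for full effect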
Outline: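 Human lymphoblastoid LYMP1-003 cells (2500/well) were rested 5 hr at 37 C, then exposed to compounds in complete medium for 24 hr at 37 C. Cellular ATP was quantified by CellTiter-Glo luminescence, and AC50 values came from Hill fits of concentration-response data.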

[17] = Cell Viability - LYMP1-002 - Assay at 24 hr (AID 993); conditions: LYMP1-002 lymphoblastoid cells viability; series mostly up to 92.2 µM; also: % is scaled to controls: 0 for no effect and ±100 for the full control effect
Outline: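 Human lymphoblastoid LYMP1-002 cells, 2500/well in complete medium, were treated with compounds for 24 h at 37 C; intracellular ATP was read by CellTiter-Glo luminescence. AC50 values came from Hill-equation fits of qHTS concentration-response data.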

[18] = qHTS Assay for Identification of Small Molecule Inducers of Hypoxia Response (AID 2120; active = well fitted curve in the direction sought with a large enough effect in the signal ratio, with a control signal flat, not every such curve was filed as active; the % refers to the signal ratio; also: 0% is about no effect); conditions: hypoxia response reporter cells, beta-lactamase ratio readout; series mostly up to 104 µM
Outline: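 HRE-beta-lactamase reporter in CellSensor HRE-bla ME-180 cells, 2500 cells/well in Opti-MEM with 0.5% dialyzed FBS; compounds tested as titration series, 17 h at 37 degrees C. CCF4 substrate 2.5 h at room temperature; AC50 from 460/530 nm ratio.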

[19] = target: Peroxisome proliferator-activated receptor alpha (Homo sapiens) (UniProt Q07869); assay: qHTS assay for small molecule agonists of the peroxisome proliferator-activated receptor alpha (PPARalpha) signaling pathway (AID 651778); conditions: PathHunter PPARalpha complementation, chemiluminescence, 6 h; max response: active compounds read high; also: % of control where 0% means no effect
Outline: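 Chemiluminescence from complemented enzyme reported PPARalpha activation in cells after 6 hr of compound treatment at 37 C. The detection reagent was incubated for 60 min at room temperature, and compounds were scored as agonists.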

[20] = qHTS assay for cell viability of the p53RE-bla HCT-116 cell line (AID 743292); conditions: p53RE-bla HCT-116 viability, ATP luminescence, 16 h; series mostly up to 95 µM; also: % is scaled to controls: 0 for no effect and ±100 for the full control effect; nearly all actives have a fitted effect of over 55% in size
Outline: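 HCT-116 p53RE-bla cells seeded 4,000/well; 5 h at 37 C; compound (DMSO) added; 16 h at 37 C; CellTiter-Glo added, 30 min RT; luminescence read.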

Chain of Peroxisome proliferator-activated receptor alpha (Homo sapiens) (Q07869 whole entry, looked up): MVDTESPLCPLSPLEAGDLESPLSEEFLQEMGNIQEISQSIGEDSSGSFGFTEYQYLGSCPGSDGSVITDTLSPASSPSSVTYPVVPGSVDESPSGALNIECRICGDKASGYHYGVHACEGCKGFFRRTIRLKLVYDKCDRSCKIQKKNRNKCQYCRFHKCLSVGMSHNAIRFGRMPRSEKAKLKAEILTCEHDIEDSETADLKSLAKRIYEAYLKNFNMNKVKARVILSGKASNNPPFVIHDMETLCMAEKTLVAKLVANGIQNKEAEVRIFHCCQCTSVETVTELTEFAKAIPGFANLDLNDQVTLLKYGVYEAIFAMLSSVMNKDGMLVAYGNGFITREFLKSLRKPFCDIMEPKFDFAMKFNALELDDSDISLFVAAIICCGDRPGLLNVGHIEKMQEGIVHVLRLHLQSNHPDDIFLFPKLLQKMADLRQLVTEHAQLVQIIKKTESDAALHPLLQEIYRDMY

c1ccc2c(c1)ccc1ccccc12
inactive: Potency [1] > 92 µM | Potency [2] | Potency [3] | Potency [4] | Potency [5] | outcome [6] | outcome [7] | outcome [8] | Potency [9] | caspase-3 activation [10] -0.803% | outcome [11] | Potency [12] | Potency [13] | Potency [14] | Potency [15] | Potency [16] | Potency [17] | Potency [18] | max response [19] -2.79% and 0.0819% | Potency [20]

CC(C)COC(=O)COc1cc(Cl)c(Cl)cc1Cl
inactive: Potency [1] > 92 µM | Potency [2] | Potency [3] | Potency [4] | Potency [5] | outcome [6] | outcome [7] | outcome [8] | Potency [9] | caspase-3 activation [10] 3.66% | outcome [11] | Potency [12] | Potency [13] | Potency [14] | Potency [15] | Potency [16] | Potency [17] | Potency [18] | max response [19] 9.61% | Potency [20]

OC1CCCCC1
inactive: Potency [1] > 92 µM | Potency [2] | Potency [3] | Potency [4] | Potency [5] | outcome [6] | outcome [7] | outcome [8] | Potency [9] | caspase-3 activation [10] -0.682% | outcome [11] | Potency [12] | Potency [13] | Potency [14] | Potency [15] | Potency [16] | Potency [17] | Potency [18] | max response [19] -5.19% | Potency [20]

c1cc2c3c(c1)ccc1cccc(c13)C2
inactive: Potency [1] > 92 µM | Potency [2] | Potency [3] | Potency [4] | Potency [5] | outcome [6] | outcome [7] | outcome [8] | Potency [9] | caspase-3 activation [10] -1.87% | outcome [11] | Potency [12] | Potency [13] | Potency [14] | Potency [15] | Potency [16] | Potency [17] | Potency [18] | max response [19] 6.26% | Potency [20]

Oc1ccc(O)c2c(O)cccc12
inactive: Potency [1] > 92 µM | Potency [2] | Potency [3] | Potency [4] | Potency [5] | outcome [6] | outcome [7] | outcome [8] | caspase-3 activation [10] 18% | outcome [11] | Potency [12] | Potency [13] | Potency [14] | Potency [15] | Potency [16] | Potency [17] | Potency [18] | max response [19] 5.73% | Potency [20]

O=C(O)/C=C/c1ccc(/C=C/C(=O)O)cc1
inactive: Potency [1] > 92 µM | Potency [2] | Potency [3] | Potency [4] | Potency [5] | outcome [6] | outcome [7] | outcome [8] | Potency [9] | caspase-3 activation [10] -11.2% | outcome [11] | Potency [12] | Potency [13] | Potency [14] | Potency [15] | Potency [16] | Potency [17] | Potency [18] | max response [19] -4.38% | Potency [20]
